# Molecular target: Glucose transporter (Leishmania mexicana) (UniProt O61059)
# Assay: ST_JUDE_LEISH: Cytotoxicity at 2uM final concentration against transgenic Leishmania Mexicana promastigotes LmGT2 that are glucose transport deficient and complemented with the L. Mexicana glucose transporter 2. Activity is measured by DNA content using SYBR green in vitro
# Type: functional
row,SMILES,inhibition
1,CS(=O)(=O)Nc1ccc2[nH]cc(C3CCN(CCCCCNC(=O)/C=C/c4ccc(Cl)c(Cl)c4)CC3)c2c1,3.35%
2,CN(C)CCCNCc1ccc(-c2ccc(C(F)(F)F)cc2)cc1,4.81%
3,Cc1nc(-c2ccc(-c3ccc(C(=O)Nc4ccc(Cl)c(N5CCN(C)CC5)c4)cc3)c(C)c2)no1,8.29%
4,Cc1cc(NCCCN2CCCC2=O)n2c(nc3ccccc32)c1C#N,2.22%
5,CC1CN(c2ccc3occ(C(=O)Nc4ccc(-c5ccncc5)c(Cl)c4)c3c2)CC(C)N1C (stereo not given),1.93%
6,CCCCCC(=O)N1CCOC(CCN2CCc3c(c4ccccc4n3C)C2)(c2ccc(Cl)c(Cl)c2)C1 (stereo not given),9.52%
7,Nc1nc(N)c2c(Oc3ccc(Cl)c(Cl)c3)cccc2n1,-3.94%
8,CCC[C@@H]([C@@H](CC(C)C)C(=O)N[C@@H](CCC/N=C(/N)NS(C)(=O)=O)C(=O)Nc1nccs1)N(O)C=O,6.5%
9,CC(C)NCc1ccc(-c2ccc(CN3CCCC(c4ccccc4)C3)cc2)c(C(=O)NC2Cc3ccccc3C2)c1 (stereo not given),11%
10,CC(Cc1ccc(NC(=O)c2ccc(CNCc3ccccc3)cc2)cc1)N(CCc1cccc(Cl)c1)C(=O)OC(C)(C)C (stereo not given),3.04%
11,COc1ccccc1CNC(=O)c1ccc(N2CCN(c3ccncc3)CC2)cn1,1.11%
12,O=C(C=Cc1ccc(-c2nc3ccccc3[nH]2)cc1)NC1CCN(Cc2ccccc2)CC1,5.3%
13,O=C(Nc1cccc(Oc2ccccc2)c1)N[C@H]1CCN(Cc2ccc(OCCCN3CCCCC3)cc2)C1,6.98%
14,Cc1cc(N[C@@H](Cc2ccccc2)C(=O)Nc2ccccc2)nc(NCCN2CCCC2)n1,-2.29%
15,Cc1cc(N2CCCCC2)nc2ccc(NC(=O)c3cncc(Br)c3)cc12,6.57%
16,COc1ccc(C(C(=O)NC2CCN(C[C@H](O)c3ccnc4ccc(OC)cc34)CC2)N2CCN(c3ccc(F)cc3)CC2)cc1 (stereo not given in full),1.93%
17,COc1ccc2c(C)cc(NCCCN(C)C)nc2c1,-1.1%
18,CN(C)CCn1c(N)c(-c2nc3ccccc3s2)c2nc(C#N)c(C#N)nc21,3.11%
19,COc1ccc2nccc(NC(=O)OC3CCC(NCc4ccc5c(n4)NC(=O)CS5)CC3)c2c1 (stereo not given),3.92%
20,Cc1ccc(NC(=O)c2ccc(NCCCN3CC(C)CC(C)C3)c([N+](=O)[O-])c2)cc1F (stereo not given),5.89%

row,SMILES,inhibition
1,O=[N+]([O-])c1ccc(C(O)CNCCc2ccccc2)cc1OCc1ccccc1 (stereo not given),15%
2,O=c1c(NCCCN(Cc2ccc(F)cc2)c2ccccn2)c(NCc2cccnc2)c1=O,1.65%
3,Cn1nccc1C(=O)NCCNCc1ccc(-c2ccc(-c3nc4cc(F)ccc4[nH]3)cc2)cc1,5.68%
4,O=C(Nc1ccc(OC2CCN(Cc3ccccc3)CC2)c(Cl)c1)c1ccc(F)cc1,1.68%
5,CC(CNC1CCN(CCn2c(=O)ccc3ccc(F)cc32)CC1)c1ccccc1 (stereo not given),-0.24%
6,CC1(C)N=C(N)N=C(N)N1CCc1ccccc1,8.45%
7,Cc1cc(OCCCN2CCC(NS(=O)(=O)c3ccc(Cl)c(Cl)c3)C2)c2ccccc2n1 (stereo not given),3.91%
8,CC(C)(C)[C@@H](Nc1ccc(C#N)c2ccccc12)C(=O)NC1(Cc2ccc(O)c(Br)c2)CCCC1,-0.09%
9,O=C(NCc1ccc(C(=O)NCc2cccc3ccccc23)cc1)c1ccc(O)c(-c2ccc(Cl)c(Cl)c2)c1,0.96%
10,CCOc1cc2c(cc1OCC)C(c1cc(OC)c(O)cc1Cl)NCC2 (stereo not given),2.79%
11,O=C(Nc1cccc(-c2ccc(-c3nc4cc(C(F)(F)F)ccc4[nH]3)cc2)c1)c1csnn1,0.51%
12,COc1cc(C(=O)N2CCN(C(C)C)CC2)ccc1CN(C)CCCN1CCN(c2cccc(Cl)c2Cl)CC1,0.31%
13,CC1CN(Cc2cccc(-c3ccc(-c4nc5ccccc5[nH]4)cc3)c2)CC(C)O1 (stereo not given),2.3%
14,O=C(Nc1ccc(N2CCCN(Cc3cccc(F)c3)CC2)cc1)c1ccc(F)cc1,5.51%
15,CCc1cn2c3c(cc(C(=O)N[C@@H](Cc4cc(F)cc(F)c4)[C@H](O)CNC4CCOCC4)cc13)N(C)S(=O)(=O)CC2,-0.48%
16,COCCCNc1sc(S(=O)(=O)c2ccccc2)nc1S(=O)(=O)c1ccc(C)cc1,1.51%
17,CCN(CC)CCCn1c(N)c(-c2nc3ccccc3[nH]2)c2nc(C#N)c(C#N)nc21,4.63%
18,CC(C)NC(=O)c1cccc(-c2ccc(OCCN3CCCC3c3cc4ccccc4[nH]3)cc2)c1 (stereo not given),-1.97%
19,O=C(N[C@@H](CC1CCCCC1)C(=O)NCc1cccc(C(F)(F)F)c1)c1ccc(O)c(-c2ccc(Cl)c(Cl)c2)c1,1.16%
20,COc1ccc(C(=O)N2CCC3(CC2)C(=O)N(CC(=O)NC2CCCCC2)CN3c2ccccc2)c(OC)c1,4.38%

# Reference: ChEMBL document CHEMBL3433997, “St. Jude Leishmania screening dataset” (2016)
